Compounds without any hit were thinned out: in the full panel of roughly 79,000, 15% have a hit. Values without a mark were called inactive. The source made the active and inactive calls. Cut-off read from the data, not from the text of the source: active = growth inhibition above about 70%; inactive = the rest. Where a SMILES comes first, the peptide text is derived from it.
What was measured:
[1] = NCI Yeast Anticancer Drug Screen. Data for the rad50 strain (AID 155);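 note: 0% = growth of vehicle-only cultures of the same strain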; settings: S. cerevisiae rad50 strain growth inhibition; at 50.0 µM; hits give high values
Outline: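 Vehicle-treated cultures provide the reference for the growth inhibition reported for compound-exposed, repair-deficient yeast.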

[2] = NCI Yeast Anticancer Drug Screen. Data for the mec2-1 strain (AID 157); settings: S. cerevisiae mec2-1 strain, at 50.0 µM, hits give high values
Outline: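 Cells of the genetically defined mec2-1 yeast strain are incubated with test compound. Inhibition of growth is calculated against vehicle-treated controls.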

[3] = NCI Yeast Anticancer Drug Screen. Data for the sgs1 mgt1 strain (AID 161);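 note: 0% = growth of cultures given vehicle only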; settings: S. cerevisiae sgs1 mgt1 strain, at 50.0 µM, hits give high values
Outline: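 Inhibition of yeast growth, normalised to vehicle-treated controls, is reported for a strain bearing genetic alterations in DNA damage repair.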

[4] = NCI Yeast Anticancer Drug Screen. Data for the cln2 rad14 strain (AID 165);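 note: 0% = growth equal to vehicle treated cultures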; settings: S. cerevisiae cln2 rad14 strain, at 50.0 µM, hits give high values
Outline: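 The screen exposed genetically defined yeast (cln2 rad14) to test compounds and scored growth inhibition relative to vehicle-treated controls.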

[5] = NCI Yeast Anticancer Drug Screen. Data for the bub3 strain (AID 167); settings: S. cerevisiae bub3 mutant strain, at 50.0 µM, hits give high values
Outline: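 Mutant yeast screening strain plus compound; vehicle-treated cultures serve as the 0% inhibition reference.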

[6] = NCI Yeast Anticancer Drug Screen. Data for the mlh1 rad18 strain (AID 175); settings: S. cerevisiae mlh1 rad18 strain growth inhibition; at 50.0 µM; hits give high values
Outline: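 Compound-treated yeast growth, normalised to vehicle controls. Strain bears defined DNA repair mutations.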

Row | SMILES | growth inhibition [1] | growth inhibition [2] | growth inhibition [3] | growth inhibition [4] | growth inhibition [5] | growth inhibition [6]
1 | O=C1c2ccccc2-c2nc(-c3cccs3)cc3c2c1nc1ccccc13 | 41.2% | 21.4% | 29.1% | 21.9% | 25% | 36.2%
2 | Cc1cc(C)c(-c2c(C)cc(C)c([N+](=O)[O-])c2C)c(C)c1N | 98.1% (active) | 98.8% (active) | 98.4% (active) | 96.5% (active) | 97.2% (active) | 97.8% (active)
3 | CCOC(=O)CC(=O)Cc1oc2c(C(C)=O)c(O)c(C)c(O)c2c1C | -0.8% | 7% | -0.2% | 6.05% | 2.85% | 14.8%
4 | CCOC(=O)C(C)c1nc2cc(C(F)(F)F)ccc2[nH]c1=O (stereo not drawn) | 3.55% | 7.1% | 8.1% | 7.5% | 19.7% | -21.2%
5 | CCCCCCCCCCN=C(N)CSSCC(N)=NCCCCCCCCCC | 96.2% (active) | 97% (active) | 97.1% (active) | 92.8% (active) | 95% (active) | 97.4% (active)
6 | CCOC(=O)c1ccc(N=Nc2ccc(N(CCC#N)CCC#N)cc2C)cc1 | -47.5% | -50.6% | -27.4% | -4.4% | -36.8% | -24.5%
7 | c1ccc([P+](CCNCCNCC[P+](c2ccccc2)(c2ccccc2)c2ccccc2)(c2ccccc2)c2ccccc2)cc1 | 6.3% | 9.25% | -13.8% | 5.65% | -5.2% | -0.6%
8 | O=[N+]([O-])c1ccc2oc3cccnc3c2c1 | 28.6% | -2.8% | -2.65% | -14.1% | 1.3% | 12.8%
9 | O=C(Nc1ccccc1Cl)c1ccc(F)cc1 | -2.25% | -12.2% | 15% | 7.4% | -21.4% | -3.85%
10 | CCC1(CC)C(=O)N(C(=O)c2ccc(Cl)cc2)N(C(=O)c2ccccc2Cl)C1=O | 22.3% | 23.8% | 5.8% | 41.8% | 49.2% | -53.5%
11 | Cc1ccc(/C=N/NC2=NCCN2)s1 | -0.4% | 8% | 4.35% | 8.15% | -5.05% | 9.75%
12 | CCN(CC)CCCC(C)NC1CCCc2cc3c(cc21)C(=O)c1ccccc1C3=O (stereo not drawn) | 34% | 13.8% | 38.1% | 14.9% | -4.5% | 33.1%
13 | NC(Cc1cnc[nH]1)C(=O)NC(Cc1ccc(O)cc1)C(=O)O (stereo not drawn) (H-His-Tyr-OH; configuration not given here) | 7.6% | -23% | 7.2% | 16.6% | 9.85% | 22%
14 | C=CC(CCCC(C=C)OC(C)=O)OC(C)=O (stereo not drawn) | 2.2% | -4.95% | -0.65% | -18.1% | 5.6% | 5.5%
15 | CSC(=S)N/N=C(\c1ccccc1)c1ccccn1 | 0.3% | 13.2% | 0.85% | 10.4% | 21.2% | 5.75%
16 | COc1cc2c(cc1O)CN1Cc3cc(O)c(OC)cc3C2C1 | -4.95% | 2.35% | -9.1% | -20.9% | -10% | 13.3%
17 | COc1cccc(/S(C)=N/S(=O)(=O)c2ccc(C)cc2)c1 (stereo not drawn) | -11.2% | -7.15% | 2.8% | -6.65% | -8.65% | 8.5%
18 | CC(=O)Nc1ccc2c(c1)Cc1ccc(S(C)(=O)=O)cc1-2 | 23.9% | -7.15% | 10.9% | 6.9% | 0.65% | 44.1%
19 | O=C(O)/C=C/c1ccccc1C(=O)O | 11.3% | -4.3% | 4.05% | -13.2% | -11.4% | 6.05%

Row | SMILES | growth inhibition [1] | growth inhibition [2] | growth inhibition [3] | growth inhibition [4] | growth inhibition [5] | growth inhibition [6]
20 | CCN(CC)CCOC1CCCCC1Cc1ccccn1 (stereo not drawn) | -1.55% | 14.8% | 8.85% | -25.2% | -3.65% | 5.85%
21 | CC12CCC3C(CCC4CC(OC5CCCCO5)CCC43C)C1CC/C2=C/C#N (stereo not drawn) | 29.4% | -7.5% | 10.1% | 10.3% | 1.75% | -2.65%
22 | CC(SC(=S)SC(C)C(=O)O)C(=O)O (stereo not drawn) | 6% | 15.3% | 22.3% | 44% | -6.1% | 15.3%
23 | CC(C)(Oc1ccc(/C=C/C(=O)c2ccccc2)cc1)C(=O)Nc1c(Cl)cccc1Cl | -6.6% | -46.6% | -3.15% | -65.5% | -13.1% | -1.45%
24 | O=C1CSC(c2cccc(Cl)c2)N1CCN1C(=O)CSC1c1cccc(Cl)c1 (stereo not drawn) | -14.6% | 9% | -2.55% | -20.8% | 2.75% | -6.6%
25 | COc1cccc(NCNC2Nc3ccccc3N2)c1 | 25.1% | 10.1% | -0.75% | -23.4% | 18.4% | 19.8%
26 | CC12CCC(C/C1=N\N=C(N)N)C2(C)C (stereo not drawn) | 7.55% | -4% | -2.2% | -36.9% | -5.05% | 6.2%
27 | CC1=NOC2(C1)/C(=N/O)CCC/C2=N\O (stereo not drawn) | -3.65% | -25.1% | -1.5% | 20.9% | -11.6% | 0.45%
28 | O=C(NCCCl)NC(Cc1ccccc1)Cc1ccccc1 | 6.65% | 10.7% | 15% | 53.7% | 2.1% | 31.4%
29 | Nc1ncnc2c1nnn2C1CCC(CP(=O)(O)O)C1 (stereo not drawn) | 8.05% | 4.45% | -4.65% | 17.9% | 7.3% | 21.6%
30 | O=C(/C=C/c1cccs1)c1ccc(Cl)s1 | -18.3% | -33.3% | -2.55% | -7.45% | -6.5% | 0.2%
31 | CC(=O)/C=C(\O)c1c(C)[nH]c2ccccc12 | -16% | 9% | -3.95% | -41.4% | -11.9% | -5.95%
32 | O=C(Nc1cccc(F)c1)Sc1ccc(Cl)cc1 | 55% | 53.9% | 56.1% | 34% | 56.4% | 41%
33 | Nc1ccc(Cc2ccc(N)c(Br)c2)cc1Br | -0.75% | 13.9% | 25.1% | -19.3% | -14.8% | 32.4%
34 | NN(CC(=O)O)CC(=O)O | 18.8% | -2.8% | 2% | 4.75% | 29.1% | 20.9%
35 | CC(C)=CC(=O)N1CCN(C(=O)C=C(C)C)CC1 | -33.9% | -20.1% | -5.75% | 18.8% | 10.9% | -10.4%
36 | C#CCOC(=O)c1ccc(OC(C)=O)cc1 | -3.45% | 1.45% | 10.1% | 3.45% | 14.2% | -1.65%
37 | C=C1CCCC2OC(OC)CCC12 (stereo not drawn) | -23.4% | -10.8% | -6.5% | 0.75% | -21.9% | -10.6%
38 | C=C(C(=C)P(=S)(c1ccccc1)c1ccccc1)P(=S)(c1ccccc1)c1ccccc1 | -10% | -10.7% | -37.1% | -7.15% | -5.8% | -16.3%

Source: PubChem BioAssay (NCI)
